The list is not random: actives were taken first. Their share in the collection is about 2.3%.
aSyn yeast inh – alpha-synuclein toxicity inhibition in yeast; Yeast expressing alpha-synuclein, growth rescue, BacTiter-Glo, 24 h; Potency, µM (top dose mostly 46.1 µM), for inactives: at the top dose growth rescue (activation), actives largely listed as activators; 370,000 compounds, 0.14% hits; AID 652106; also: potency is read from the fitted curve at half-maximal effect; % of control where 0% means no effect; nearly all actives have a fitted effect of over 65% in size
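Screening used galactose-induced yeast with toxic alpha-synuclein levels, exposed to compound for 24 hr at 30 deg C. Cell growth, read with BacTiter-Glo luminescence, gave the measured signal.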
FUS yeast rescue – FUS proteinopathy suppression in yeast; S. cerevisiae FUS-expressing, growth rescue, OD600, 24 h; Potency, µM (series often up to 76.6 µM), hits mostly activators; 390,000 compounds, 0.24% hits; AID 1347120;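 also: potency is read from the fitted curve at half-maximal effect; plate controls were DMSO vehicle for no effect and reference control for full effect; nearly all actives have a fitted effect of over 55% in size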
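FUS-expressing yeast, raffinose-pregrown, induced in 2% galactose minimal medium at OD 0.005; compounds in a dilution series, 24hr at 30C. Growth restoration read as absorbance at 600 nm. CP55940 positive control, DMSO negative.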
CCT modulator – changes cytosolic chaperonin activity; purified chaperonin ATPase assay, HTRF ADP detection, 30 min; activity change, % (test concentration not listed), hits read low; 360,000 compounds, 0.3% hits; AID 651819; in the data active = activity change below about -30%; also: % is scaled to controls: 0 for no effect and ±100 for the full control effect
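First, chaperonin was dispensed at 40 nM or 20 nM final depending on batch activity. Next, compounds were pinned at 76 uM and ATP added at 10 uM. After 30 min at 37 °C, ADP detection reagents ran 30 min at ambient temperature.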
MmCpn inh – M. maripaludis TRiC chaperonin inhibition | 330,000 compounds, 0.031% hits | purified Mm-Cpn ATPase, ADP Transcreener TR-FRET | Potency, µM (series often up to 76.9 µM), for inactives: at the top dose activity, negative = inhibition, most hits filed as inhibitors; also: potency is read from the fitted curve at half-maximal effect; % is scaled to controls: 0 for no effect and ±100 for the full control effect; nearly all actives have a fitted effect of over 80% in size
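ATP (10 uM final) was added to archaeal chaperonin (25 nM final) after 10 min exposure to test compound at 37°C; after 30 min further incubation, ADP was detected by competitive TR-FRET.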
Abeta rescue – A-beta toxicity reversal in yeast; 410,000 compounds, 0.063% hits; AID 1347071; yeast expressing A-beta42, growth rescue, OD600, 48 h; response scale: 0% DMSO, 100% iron-clioquinol control; Potency, µM (doses to about 46.1 µM), most hits filed as activators; also: potency is read from the fitted curve at half-maximal effect; nearly all actives have a fitted effect of over 55% in size
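Yeast growth medium received pinned compounds, then yeast cells expressing toxic A-beta were added; plates incubated at 30 C for 48 hr. Growth read as absorbance at 600 nm, normalized to DMSO and equimolar FeCl3 plus clioquinol controls.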
TDP43 rescue – inhibitors of TDP-43 toxicity in yeast | TDP-43 expressing yeast growth rescue, BacTiter-Glo, 24 h | Potency, µM (titrated, usually from 46.1 µM), inactives show at the highest dose growth rescue (activation), actives largely listed as activators | 410,000 compounds, 1.8% hits | AID 652104; also: potency is read from the fitted curve at half-maximal effect; % of control where 0% means no effect; nearly all actives have a fitted effect of over 50% in size
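In this qHTS, compounds that restore growth of yeast expressing TDP-43 appear as activators. Cells (OD600=0.02, galactose medium, raffinose-pregrown) are incubated with compound 24 hr at 30 deg C and growth is quantified by BacTiter-Glo.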
* = called active by the depositor; i = inactive; u = inconclusive; x = no result shown. Unless noted, calls follow the shape of the dose curve; as a rule, active = well fitted curve in the direction sought with a large enough effect; inconclusive = small, poorly fitted or top-dose-only effect, or another doubt; inactive = no such curve, though single readings can be large; an effect the other way counts as inactive or inconclusive.

SMILES	aSyn yeast inh	FUS yeast rescue	CCT modulator	MmCpn inh	Abeta rescue	TDP43 rescue
Cc1ccsc1/C=N/Nc1ccc(C(=O)O)cc1	-2%	i	-1	-7%	i	u
COC/C=C/C1=CC(=O)C[C@H](c2ccc3c(c2)OCO3)C1	2%	i	0	2%	i	14µM*
Cc1c(OC(C)C(=O)NCC2CCC(C(=O)O)CC2)ccc2c3c(c(=O)oc12)CCCC3 (configuration not stated)	3%	i	-37*	0%	i	0%
CC(=O)N1N=C(c2ccccc2)CC1c1cccc([N+](=O)[O-])c1 (configuration not stated)	4%	i	-8	2%	i	13µM*
Clc1ccc(-c2nnc3n2N=C(c2ccc(-c4ccccc4)cc2)CS3)c(Cl)c1	x	i	x	x	x	x
Cc1cc(C)cc(Nc2ncc3c(n2)CC(c2ccco2)CC3=O)c1 (configuration not stated)	-16%	u	0	0%	i	16µM*
CSc1ccc(Cn2c(C)c(C(=O)NCc3ccc4c(c3)OCO4)sc2=O)cc1	-7%	i	-3	x	u	20µM*
O=C1CC(SCc2nc3ccccc3[nH]2)C(=O)N1c1ccc(F)c(Cl)c1 (configuration not stated)	x	i	0	2%	i	13µM*
COc1ccc(-c2csc(NC(=O)CSCc3c(C)noc3C)n2)c(OC)c1	6%	i	0	-17%	i	16µM*
Cc1cccn2c(=O)cc(COc3ccc(NC(=O)C(C)C)cc3)nc12	x	i	x	x	i	17%
O=C1OC(/C(=C\Nc2ccccc2)[N+](=O)[O-])c2ccccc21 (configuration not stated)	16µM*	i	1	1%	i	1%
CC(C)(C)CCN1CCC[C@H](NC(=O)COc2ccc(F)c(Cl)c2)C1	x	i	x	x	x	x
CN(Cc1ccccc1)c1ccc(/C=C/c2sc3ccccc3[n+]2C)cc1	-3%	x	x	x	x	x
CCc1ccc(-c2ccc(C(=O)O)cc2)nc1	6%	i	0	-2%	i	35µM*
Cn1ncc2c(NCc3ccco3)ncnc21	-20%	x	x	x	x	x
COc1ccc(Cl)cc1NC(=O)c1c(-c2ccccc2)noc1C	-7%	i	1	1%	i	0%
N/C(=N\OC(=O)c1cccc2ccccc12)c1cccnc1	-5%	i	-1	-1%	i	20µM*
CCCC(=O)N1CCc2cc(OC)c(OC)cc2C1COc1ccc(C(=O)OC)cc1 (configuration not stated)	-9%	u	x	x	i	27%
CCC(=O)Nc1cc(-c2nc3ccccc3s2)c(Cl)cc1Cl	x	i	x	x	i	-5%
Cc1ccc(N=Cc2nc(-c3ccc(C)cc3)oc2O)cc1	-6%	u	-1	3%	i	-1%
CCc1ccc(OC(C)C(=O)N2CCC(c3nc4ccccc4s3)CC2)cc1 (configuration not stated)	x	u	x	x	i	16µM*
CCn1c(-c2ccccc2)c(C(=O)CCl)c2ccccc21	11µM*	i	-2	-3%	i	0%
Cc1onc(-c2ccccc2Cl)c1C(=O)OCC(=O)Nc1ccc2c(c1)OCO2	0%	u	-4	-1%	i	u
COc1ccc(C2=CC(=O)C[C@H](c3ccc(F)cc3)C2)c(OC)c1	6%	u	1	-1%	i	22µM*
CCOC(=O)CC[C@@H]1CC[C@]2(CCCN(Cc3nccs3)C2)O1	x	i	x	x	x	x
COc1ccc(CC(=O)N2CCN=C2SCc2ccc([N+](=O)[O-])cc2)cc1	-9%	i	0	1%	i	7.9µM*
CC1(C(=O)Nc2ccccc2)CCN1C(=O)Cc1ccc(-c2ccccc2)cc1 (configuration not stated)	1%	u	0	x	i	0%
O=C1C=C(c2ccc3ncccc3c2)C[C@@H](c2ccc(Cl)cc2)C1	17%	u	0	-2%	i	16µM*
O=C(NC1CC1)C1=NOC(CNc2ncc(C(F)(F)F)cc2Cl)C1 (configuration not stated)	-3%	i	-1	2%	i	9%
N#Cc1ccc(-c2ccc(OCC(=O)NCCCN3CCCC3=O)cc2)cc1	-12%	i	-3	-4%	i	13µM*
